In PubChem BioAssay AID720506 (National Center for Advancing Translational Sciences (NCATS), 2013):
The campaign covered roughly 2,300 compounds. About 95 (4%) were called active. A call without a number means that no potency is given here. About 17% were inconclusive and are not listed. Calls come from the whole dose curve; as a rule, active = well fitted activation curve with a large enough effect; inconclusive = small, poorly fitted or top-dose-only effect; inactive = flat fitted curve, though single readings scatter. Only a selection was taken, and actives are over-represented in it overall.

What follows are compounds tested against D(3) dopamine receptor (Homo sapiens) (UniProt P35462) (assay: qHTS of D3 Dopamine Receptor Agonist: D3 Dopamine Receptor B-arrestin Agonist Confirmatory Assay). Conditions: DiscoveRx D3 beta-arrestin cells, luminescence, 90 min; series mostly up to 76.9 µM.
Source text: D3 DARs represent a very important target for the treatment of several neuropsychiatric disorders. Indeed, one of the most promising therapeutic applications for the D3 DAR is in the area of addiction and related disorders. […] These findings have been observed with a number of addictive substances including cocaine, amphetamine, nicotine, and alcohol. […] Increased D3 DAR activity can thus lead to neuroprotective and neurorestorative actions in the CNS. […] This assay is used to confirm the activity of the identified D3 dopamine receptor agonist. Activation is the desired outcome for this assay. NIH Molecular Libraries Probe Production Centers Network [MLPCN] NIH Chemical Genomics Center [NCGC] MLPCN Grant: NS064831 Assay Submitter (PI): David Sibley
Freshly passaged DiscoveRx D3 cells are plated in 1536 well white, solid bottom plates at a density of 1500 cells/well in 3microl of complete media. After an overnight incubation at 37 degrees C in 5% CO2, cells are loaded with 23nl of test compound from the compound library (as well as dopamine controls) using a 1536 pintool and incubated at 37 degrees C for 90 minutes. Two microliters of DiscoveRx reagent is then added to all cells, and they are incubated for an additional 30 - 60 minutes at room temperature. Following incubation, luminescence is measured on a ViewLux CCD-based luminometer reader using a 20 sec exposure time.
Note: nearly all actives have a fitted effect of over 70% in size.
Potency is the fitted concentration of half-maximal effect.

Chain of D(3) dopamine receptor (Homo sapiens) (P35462 whole entry, looked up): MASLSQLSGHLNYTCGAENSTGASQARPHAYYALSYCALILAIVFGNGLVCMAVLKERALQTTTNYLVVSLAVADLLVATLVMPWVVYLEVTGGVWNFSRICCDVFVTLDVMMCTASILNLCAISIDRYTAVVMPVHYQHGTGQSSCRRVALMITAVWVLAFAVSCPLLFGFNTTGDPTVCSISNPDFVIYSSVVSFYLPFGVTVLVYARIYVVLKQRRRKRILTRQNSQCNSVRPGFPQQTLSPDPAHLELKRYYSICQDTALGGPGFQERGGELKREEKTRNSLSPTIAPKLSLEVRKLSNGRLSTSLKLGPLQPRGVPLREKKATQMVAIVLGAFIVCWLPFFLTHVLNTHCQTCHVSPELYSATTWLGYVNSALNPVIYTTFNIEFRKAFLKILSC

SMILES | Potency
O=C(CCN1CCN(C/C=C/c2ccccc2)CC1)Nc1ccccc1Cl | inactive
O=C(CNCc1cccs1)Nc1cc(S(=O)(=O)N2CCCC2)ccc1Cl | 17.8 µM (active)
O=C(CN1CCN(S(=O)(=O)c2cc(Cl)ccc2Cl)CC1)c1ccc(O)c(O)c1 | 35.5 µM (active)
CCn1c(=O)cc(OCC(=O)NCCCN2CCN(c3cccc(Cl)c3)CC2)c2ccccc21 | inactive
O=c1oc(-c2ccccc2NS(=O)(=O)c2ccc(Cl)cc2)nc2ccccc12 | inactive
CN(C)CCOC(=O)C(c1ccccc1)C1(O)CCCC1 (stereo not drawn) | inactive
O=C1c2cccc3cccc(c23)N1CN1CCN(c2ccccn2)CC1 | inactive
O=C1CC[C@H](O)CCN1[C@H](CSc1ccc(Br)cc1)Cc1ccccc1 | inactive
O=c1cc(CCl)nc2scc(-c3ccccc3)n12 | inactive
CC(C)CCN1CCN(Cc2cn[nH]c2C2CCCCC2)CC1CCO (stereo not drawn) | inactive
O=C(C1CC(=O)N(c2ccc(F)cc2)C1)N1CCN(c2ccccc2)CC1 (stereo not drawn) | inactive
O=C(CCCn1c(=O)[nH]c2cc(Cl)ccc2c1=O)NCCN1CCN(c2ccccc2)CC1 | inactive
[O-][N+]12CCCCC1CCCC2CO (stereo not drawn) | inactive
O=C(Nc1cccnc1Cl)c1cc(-c2cccc(Cl)c2)on1 | inactive
COc1cc(OC)c2ccc(=O)oc2c1C(CCN1CCN(c2ccccc2)CC1)c1ccc2c(c1)OCO2 (stereo not drawn) | inactive
CN(CCO)S(=O)(=O)c1ccc2c(c1)C(=O)c1cc(S(=O)(=O)N(C)CCO)ccc1-2 | inactive
Cc1cccc(OCC(=O)NCC(=O)N/N=C/c2ccc(N(C)C)cc2)c1 | inactive
O=C(CN1CCN(c2ncccn2)CC1)Nc1ccccc1C(F)(F)F | inactive
OC(COCc1ccco1)CN1CCN(c2ccccc2)CC1 (stereo not drawn) | inactive
O=C(COc1coc(CN2CCN(c3ccccc3)CC2)cc1=O)Nc1ccccc1F | inactive
O=C(Nc1ccc(F)cc1F)N1CCCN(CCOc2ccccc2)CC1 | inactive
Nc1nonc1-n1nnc(C(=O)N/N=C/c2ccc(Cl)cc2)c1-c1ccc2c(c1)OCO2 | inactive
CN1CCC(CN)(N2CCN(c3ccccc3)CC2)CC1 | inactive
O=C1C=C(c2cccc(Br)c2)C[C@@H](c2ccc(F)cc2)C1 | inactive
CC(CCc1ccc(O)cc1)NCc1ccc(Cl)cc1Cl (stereo not drawn) | 1.78 µM (active)

SMILES | Potency
Cc1ccccc1Nc1nc(N)nc(CN2CCN(c3ccccn3)CC2)n1 | inactive
CCn1c(=O)n(CC)c2cc(N3CCCC3)c(NC(=O)c3ccccc3Br)cc21 | inactive
CC(C)(C)C(=O)OCc1nc(-c2ccc(O)c(O)c2)cs1 | 11.2 µM (active)
CCCN(CC(=O)Nc1ccccc1C)C(=O)c1ccc2[nH]c3c(c2c1)CC(C)CC3 (stereo not drawn) | inactive
COc1ccc(N2CCN(Cc3cc(=O)oc4ccc5ccccc5c34)CC2)cc1 | inactive
COc1cccc(NC(=O)C2CCCN(c3ncnc4c3nc3n4CCCCC3)C2)c1 (stereo not drawn) | inactive
O=C(CN1CCN(c2ccccn2)CC1)NC1CCCCC1 | inactive
COc1cccc(OC)c1OCCN1CCN(C(=O)c2ccco2)CC1 | 0.631 µM (active)
CS(=O)(=O)N1CCC(C(=O)N2CCN(c3ccccc3)CC2)CC1 | inactive
Cc1cc(C)c(/C=C2\C(=O)Nc3ccccc32)[nH]1 | inactive
Cc1cc(C(=O)NNC(=O)c2ccccc2O)c(C)o1 | inactive
O=C(CCn1c(=O)[nH]c2ccccc2c1=O)NCCCN1CCN(c2cccc(Cl)c2)CC1 | inactive
COc1ccc(C2NC(=O)C(=O)/C2=C(\O)c2ccc(Cl)cc2)cc1OC (stereo not drawn) | inactive
Cc1cnc(C(=O)N2CCCC(N3CCN(c4ccccc4F)CC3)C2)cn1 (stereo not drawn) | inactive
Cn1c(C(=O)NCCCN2CCN(c3cccc(Cl)c3)CC2)cc2c(=O)n(C)c3ccccc3c21 | inactive
O=C(c1ccc2c(c1)OCCO2)C1CCN(S(=O)(=O)c2cccc(F)c2)CC1 | inactive
Cc1c(CC(=O)N2CCN(C(=O)C3COc4ccccc4O3)CC2)c(=O)oc2c(O)c(O)ccc12 (stereo not drawn) | 28.2 µM (active)
CC(=O)C[C@@H](O)CC(=O)[C@H]1OC(=O)CCCCCCc2ccccc21 | inactive
COc1ccc(S(=O)(=O)N2CCSCC2)cc1 | inactive
CCC(=O)c1ccc(OCC(=O)Nc2ccc(N3CCCCC3)cc2)cc1 | inactive
COc1ccc([C@H]2CC(=O)C=C(c3ccc(CO)cc3)C2)cc1 | inactive
CNC(=O)NC(=O)C(C)N1CCN(C/C=C/c2ccccc2)CC1 (stereo not drawn) | inactive
CC(=O)Nc1ccc(OCC(O)CN2CCN(c3ccccc3Cl)CC2)cc1 (stereo not drawn) | inactive
O=C(O[C@H]1[C@H](Cc2ccccc2)NS(=O)(=O)[C@H]2C[C@@H]3C=C[C@]12O3)c1ccc([N+](=O)[O-])cc1 | inactive
Cc1ccccc1N1CCN(CCCOc2ccc3c(C)cc(=O)oc3c2)CC1 | inactive

SMILES | Potency
CC(C)(C)n1ncc2c(=O)n(Cc3c(Cl)cccc3Br)cnc21 | inactive
CC(=O)OC(C)C[N+](C)(C)C (stereo not drawn) | inactive
Cc1cccc(C)c1NC(=O)CNC(=O)c1ccc2c(c1)OCCO2 | inactive
Cc1ccc(S(=O)(=O)N2CC(O)C[C@H]2C(=O)OCC(=O)Nc2ccc(N3CCOCC3)cc2)cc1C (stereo partly drawn) | inactive
Cc1cc(C)n2nc(C(=O)N3CCN(Cc4ccc5c(c4)OCO5)CC3)nc2n1 | inactive
O=C(NC(=O)c1ccccc1)Nc1ccccc1O | inactive
CC[C@H](C)C(=O)N[C@H]1CCCN1C(=O)/C=C/c1ccccc1 | inactive
OC(COc1cccc2ccccc12)CN1CCN(c2ccccn2)CC1 (stereo not drawn) | 8.91 µM (active)
CCCN1CC=C2C(C#N)=C(N)C(C#N)(C#N)C(c3cc(OC)ccc3OC)C2C1 (stereo not drawn) | inactive
O=C(CC1NCCc2ccccc21)Nc1cccc(Cl)c1 (stereo not drawn) | inactive
O=C(CSC1CC(=O)N(CCc2ccccc2)C1=O)Nc1ccc(Cl)cc1 (stereo not drawn) | inactive
O=C(c1ccccc1)c1ccc(OCC(O)CN2CCCC2)cc1 (stereo not drawn) | inactive
CCn1cc(C(=O)N2CCN(Cc3ccc4c(c3)OCO4)CC2)c2cc(OC)c(OC)cc2c1=O | inactive
Cc1ccc(O)c(-c2cc(C(=O)Nc3c(C)n(C)n(-c4ccccc4)c3=O)[nH]n2)c1 | inactive
C/C(=N\NC(=S)NC1CCCCC1)c1ccc(C)o1 | inactive
CCN(CCCNC(=O)c1ccc2c(c1)NC(=O)CN2C)c1cccc(C)c1 | inactive
COc1ccc([C@H]2CC(=O)C=C(c3ccc(OC(F)(F)F)cc3)C2)cc1OC | inactive
O=C(Cc1csc(Nc2nc(=S)[nH]c3ccccc23)n1)NCCCN1CCN(c2cccc(Cl)c2)CC1 | inactive
COc1cc(OC)c(-n2cc(-c3ccc(Cl)cc3)[nH]c2=O)cc1Cl | inactive
CCC(CC)NC(=O)/C=C/c1cccc([N+](=O)[O-])c1 | inactive
COC(c1ccccc1)c1nnc(CCC(=O)N2CCN(CCOc3ccccc3)CC2)o1 (stereo not drawn) | 2.82 µM (active)
CC(OC(=O)/C=C/c1ccccc1)C(=O)NC1CCCCC1C (stereo not drawn) | inactive
CS/C(=C\C(=O)c1ccco1)Nc1ccccc1Cl | inactive
O=C1c2ccccc2S(=O)(=O)N1CC(O)Cn1c2ccccc2c2ccccc21 (stereo not drawn) | inactive
CC(=C1C(=O)c2ccccc2C1=O)N1CCN(c2ccccn2)CC1 | inactive

SMILES | Potency
NS(=O)(=O)c1ccc(CCNS(=O)(=O)c2cccc3cccnc23)cc1 | inactive
O=C(NCCCN1CCN(c2ccccc2F)CC1)C1CCC(=O)N1C1CCCCC1 (stereo not drawn) | inactive
CC(CCc1ccccc1)NCC(O)c1cccc([N+](=O)[O-])c1 (stereo not drawn) | inactive
O=C(OCc1nc2ccccc2[nH]1)C1CCCCC1 | inactive
Cc1n[nH]c(C)c1S(=O)(=O)N1CCCC(C(=O)NCC2COc3ccccc3O2)C1 (stereo not drawn) | inactive
CC(C)c1ccc2c(c1)c(SC(C)(C)C)c(CC(C)(C)C(=O)O)n2Cc1ccc(Cl)cc1 | inactive
COc1ccc(NC(C)=O)cc1NC(=O)CN1CCN(c2ccccn2)CC1 | inactive
CNCC(O)c1ccc(O)c(O)c1 (stereo not drawn) | inactive
O=C(CCN1CCN(c2ccccc2)CC1)NNC(=S)Nc1ccccc1 | inactive
Cc1c(CN2CC[C@@H](N3CCN(c4ccccn4)CC3)[C@H](O)C2)[nH]c2ccc(F)cc12 | 28.2 µM (active)
NS(=O)(=O)c1ccc(CCNC(=O)NC2CCCCC2)cc1 | inactive
O=C(c1c(Cl)cccc1Cl)N1CCN(c2cccc3[nH]ccc23)CC1 | inactive
CCC(=O)Nc1ccc(C(=O)N2CCN(C(=O)c3ccco3)CC2)cc1 | inactive
O=C(c1c(F)cccc1F)N1CCN(S(=O)(=O)c2ccc3c(c2)OCCO3)CC1 | inactive
COc1ccc(CC(NC(C)=O)C(=O)N2CCN(C(=O)Nc3cccc(Cl)c3)CC2)cc1OC (stereo not drawn) | inactive
O=S(=O)(c1ccc(F)cc1)N1CC=C(c2ccccc2)CC1 | inactive
CCOC(=O)[C@H]1[C@H]2COc3ccc(C)cc3[C@@H]2N2C(=O)CN(Cc3ccc(F)cc3)C(=O)[C@@]12C | inactive
OCC[C@H]1C[C@H](O)[C@@H](O)[C@]2(Cc3ccccc3CO2)O1 | inactive
Cc1c(C(=O)Nc2cccc(-c3nnc4n3CCCCC4)c2)oc2ccccc12 | inactive
CC1(C)CC(=O)C=C(c2ccc3ncccc3c2)C1 | inactive
CCCCC(=O)NNC(=S)NC(=O)C(c1ccccc1)c1ccccc1 | inactive
O=C(NC1CCCCC1)c1ccc2c(=O)n(CC3CCCO3)c(=O)[nH]c2c1 (stereo not drawn) | inactive
CN1CCN(S(=O)(=O)c2cccc(C(=O)Nc3sccc3C#N)c2)CC1 | inactive
